# In the antibiotic and cytotoxicity screens of Wong et al. (2023):
# Hit rate of the full screen: of about 39,000 compounds, about 3,300 (8.5%) were called active. Shown is part of a subset that was picked to be rich in actives.
# Tested on: HepG2
# Test: cytotoxicity call (relative viability < 0.9)
# Details: 10 µM
row,SMILES,cytotoxicity call
1,Nc1ncnc(N[C@H]2CCS(=O)(=O)C2)c1[N+](=O)[O-],inactive
2,C[C@H](CO)N1C[C@H](C)[C@@H](CN(C)Cc2ccncc2)Oc2ccc(NC(=O)Nc3ccc(C(F)(F)F)cc3)cc2C1=O,inactive
3,C[C@@H]1CCCCO[C@H](CN(C)C(=O)Nc2ccc(F)cc2)[C@@H](C)CN([C@H](C)CO)C(=O)c2cc(NS(=O)(=O)c3ccc(F)cc3)ccc2O1,inactive
4,O=c1[nH]ccn(-c2ccccc2)c1=O,active
5,C[C@@H]1CCCCO[C@@H](CN(C)Cc2ccc(C(F)(F)F)cc2)[C@@H](C)CN([C@@H](C)CO)C(=O)c2cc(NC(=O)Nc3ccc4c(c3)OCO4)ccc2O1,inactive
6,COc1ccccc1C#Cc1cnc2c(c1)C(=O)N([C@@H](C)CO)C[C@@H](C)[C@@H](CN(C)C(=O)CC1CC1)O2,inactive
7,C[C@@H]1CCCCO[C@H](CN(C)CC2CCCCC2)[C@H](C)CN([C@H](C)CO)C(=O)c2cc(NC(=O)c3ccccc3)ccc2O1,active
8,CCOC(=O)c1cnn2c(=O)cc(C)[nH]c12,inactive
9,CC(C)NC(=O)N(C)C[C@H]1Oc2ccc(NC(=O)CCC(F)(F)F)cc2C(=O)N([C@H](C)CO)C[C@H]1C,inactive
10,O=c1cn[nH]c(NC2CCCC2)n1,inactive
11,C[C@H](CO)N1C[C@H](C)[C@H](CN(C)C(=O)Nc2cccc3ccccc23)Oc2ncc(-c3ccc(F)cc3)cc2C1=O,inactive
12,C[C@H]1CN([C@@H](C)CO)C(=O)Cc2cc(NS(=O)(=O)c3ccc(F)cc3)ccc2O[C@H]1CN(C)C(=O)Nc1cccc2ccccc12,inactive
13,C=CCC[C@H](Cc1ccc(F)cc1)C(=O)OC[C@H](Cc1c[nH]c2ccccc12)NC(=O)[C@@H](CC=C)CC(=O)N[C@H](CO)Cc1ccccc1,active
14,C[C@@H]1CCCCO[C@H](CN(C)CC2CCCCC2)[C@H](C)CN([C@@H](C)CO)C(=O)c2cc(NC(=O)Nc3ccc(C(F)(F)F)cc3)ccc2O1,active
15,C[C@@H]1CN([C@@H](C)CO)C(=O)c2cccc(NS(=O)(=O)c3ccccc3)c2O[C@H]1CN(C)Cc1ccncc1,inactive
